Most compounds without a hit are left out; they make up all but 3.4% or so of the library.
ADAM17 inh = inhibitors of human ADAM17; P78536; recombinant ADAM17, EDANS/DABCYL FRET peptide cleavage; inhibition, % at 6.95 µM; hit rate 0.83% among 370,000;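 active = inhibition above the mean of compounds lying between control limits plus 3 SD, set per campaign, cut at about 8.5% in these data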
PLC-gamma1 inh = PLC-gamma1 (human) inhibition, primary screen; P19174; purified PLC-gamma1, fluorogenic substrate, fluorescence; inhibition, % at 12.2 µM; hit rate 0.84% among 370,000; in the data active = inhibition above about 9.5%
HGIII-sPLA2 inh = Blocks human group III sPLA2 activity; inhibition, % at 12.2 µM; Q9NZ20; hit rate 0.56% among 370,000; QFRET BODIPY PC-A2 liposome hydrolysis, fluorescence;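 active = inhibition above mean plus 3 SD of compounds lying within the high and low control bounds, cut at about 19% in these data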
ADAM10 inh = ADAM10 inhibition, QFRET primary screen; hit rate 0.62% among 370,000; inhibition, % at 7 µM; recombinant ADAM10, EDANS/DABCYL FRET peptide cleavage, 3 h; AID 720582;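 active = inhibition above a per-campaign cutoff equal to the mean of compounds falling between control-based bounds plus 3 SD, cut at about 20% in these data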
Target sequence (O14672 214-748 limits assumed): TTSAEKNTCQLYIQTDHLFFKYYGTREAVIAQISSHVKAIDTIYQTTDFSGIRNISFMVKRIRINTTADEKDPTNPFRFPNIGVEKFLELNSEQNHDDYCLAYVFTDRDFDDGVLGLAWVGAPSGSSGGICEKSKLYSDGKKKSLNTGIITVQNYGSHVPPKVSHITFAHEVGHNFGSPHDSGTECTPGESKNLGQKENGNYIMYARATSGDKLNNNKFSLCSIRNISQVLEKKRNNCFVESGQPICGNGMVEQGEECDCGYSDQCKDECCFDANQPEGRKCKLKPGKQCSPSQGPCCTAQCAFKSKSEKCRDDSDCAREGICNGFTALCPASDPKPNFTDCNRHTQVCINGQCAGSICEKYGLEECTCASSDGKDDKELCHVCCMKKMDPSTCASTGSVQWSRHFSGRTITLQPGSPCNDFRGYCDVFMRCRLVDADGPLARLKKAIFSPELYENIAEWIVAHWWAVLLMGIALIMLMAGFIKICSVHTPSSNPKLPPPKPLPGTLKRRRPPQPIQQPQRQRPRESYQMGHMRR
proKLK7 act = activators of human kallikrein-7 zymogen; purified proKLK7, EDANS-DABCYL substrate fluorescence; 100% is mature enzyme control, 0% vehicle; activation, % at 7 µM; hit rate 0.9% among 370,000; AID 652039;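 active = activation above the mean of all tested compounds plus 3 SD, computed per campaign excluding outliers beyond control limits, cut at about 13% in these data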
PLCb3 inh = inhibitors of human phospholipase C beta3. Q01970. Purified PLC-beta3, fluorogenic substrate, fluorescence. inhibition, % at 12.2 µM. hit rate 0.18% among 370,000; in the data active = inhibition above about 11%
proKLK7 act conf = proKLK7 activation, confirmation; AID 686949; activation, % at 7 µM; hit rate 68% among 3,200; purified proKLK7, EDANS-DABCYL substrate fluorescence; scaled: vehicle 0, mature enzyme 100; shares compounds with proKLK7 act;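 active = activation, as change over the incubation, above the mean of all tested compounds plus 3 SD, cut at about 13% in these data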
EDANS-DABCYL int = counter-screen for kallikrein-7 activators: EDANS-DABCYL optical interference; shares compounds with proKLK7 act; hit rate 80% among 3,200; EDANS-DABCYL substrate fluorescence interference, no enzyme, 4 h; solvent 0%, active enzyme control 100%; activation, % at 7 µM; AID 686952;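 active = activation above the all-compound mean plus 3 SD, ignoring values outside control-based bounds, cut at about 4.8% in these data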;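 note: value is the 4 h activation minus the activation read at time zero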
Of the large screens only hits and unclear results are named; the others gave an inactive call (follow-up assays come after a bar, where shown).

N#Cc1cc(C(=O)c2ccccc2O)cn(-c2nccs2)c1=O	proKLK7 act 13 | proKLK7 act conf 25 | EDANS-DABCYL int 23
Cc1ccccc1NC(=O)[C@@H]1CCCN1S(=O)(=O)c1cccc2cccnc12	none (no result: proKLK7 act)
CN1CCN(c2c(F)cc3c(=O)c(C(=O)O)cn4c3c2SCC4)CC1	proKLK7 act 98 | proKLK7 act conf 35 | EDANS-DABCYL int 43
CCOCCCNC(=O)CN1C(=O)COc2ccc(S(=O)(=O)N3CCCCCC3)cc21	none
Cc1ccc(-c2nnc(SCC(=O)N/N=C/c3ccccc3C(=O)O)n2C2CCCCC2)cc1	none
CCC1NC(C(=O)O)Cc2c1[nH]c1ccccc21 (stereo not drawn)	proKLK7 act 35.7 | proKLK7 act conf inactive | EDANS-DABCYL int 9.8
CCOc1cc(C2C3=C(CCCC3=O)N(CC(=O)O)C3=C2C(=O)CCC3)ccc1OC	none
COc1ccc(-c2cc3ncnc(Cl)c3s2)cc1	proKLK7 act 27 | proKLK7 act conf inactive | EDANS-DABCYL int inactive
CCc1cc(=O)oc2cc(C)cc(OCC(C)=O)c12	proKLK7 act 13 | proKLK7 act conf inactive | EDANS-DABCYL int 17
COC(=O)C1=C(C)N(Cc2ccccc2C(F)(F)F)C(=NCc2ccc3c(c2)OCO3)NC1c1ccc(F)cc1 (stereo not drawn)	none
CC(=O)c1ccc(-c2cccc3nccn23)cc1	none
CCc1c(C)c2cc(Cl)c(O)c(CN(C)C)c2oc1=O	proKLK7 act 79.5 | proKLK7 act conf 66.2 | EDANS-DABCYL int 67.0
CCOc1ccccc1C1C2=C(COC2=O)Nc2cc3c(cc21)OCO3 (stereo not drawn)	proKLK7 act 16.1 | proKLK7 act conf inactive | EDANS-DABCYL int inactive
Cc1cc2ncn(S(=O)(=O)N(C)C)c2cc1C	none
CC1C(=O)N(Cc2cn(CCC3OCCO3)nn2)CCS(=O)(=O)N1Cc1ccc(-c2ccncc2)cc1 (stereo not drawn)	none
Cc1cc(C)c(S(=O)(=O)N2CCN(C(=O)CN3C(=O)NC4(CCCC4)C3=O)CC2)c(C)c1	none
COc1ccccc1-c1c(C)oc2cc(OC(=O)c3ccco3)ccc2c1=O	proKLK7 act 268 | proKLK7 act conf 376 | EDANS-DABCYL int 359
COc1nc(N=C(N)N)nc2ccc(C)cc12	proKLK7 act 17 | proKLK7 act conf inactive | EDANS-DABCYL int 9.5
Cc1ccc(C(=O)Oc2ccc3ccc(=O)oc3c2)cc1	proKLK7 act 41 | proKLK7 act conf 111 | EDANS-DABCYL int 107
CCCCCC(=O)Nc1c(-c2ccc(OC)cc2)c(=O)c2ccccc2n1C	proKLK7 act 16.9 | proKLK7 act conf inactive | EDANS-DABCYL int inactive
COc1ccccc1-c1coc2c(CN(C)C)c(O)ccc2c1=O	proKLK7 act 50 | proKLK7 act conf 78 | EDANS-DABCYL int 70
O=[N+]([O-])c1ccc(CS(=O)(=O)c2ncn[nH]2)cc1	none
COc1ccc(N2C(=O)c3n[nH]c(C(C)C)c3C2c2ccccc2)cc1 (stereo not drawn)	none
CCCNC(=O)N1CCN(S(C)(=O)=O)CC1	none
CN(Cc1cnc2nc(N)nc(N)c2n1)c1ccc(C(=O)N[C@@H](CCC(=O)O)C(=O)O)cc1	proKLK7 act 17.9 | proKLK7 act conf inactive | EDANS-DABCYL int inactive
CCOc1ccc(CC(=O)N/N=C/c2cccnc2)cc1OCC	none
COc1cccc(CNC(=O)[C@H]2CCCN2C(=O)[C@H]2CCCN2C(=O)c2ccc(F)c(F)c2)c1	none
Cc1nc(-c2coc3c(CN(C)C)c(O)ccc3c2=O)cs1	proKLK7 act 19 | proKLK7 act conf 42 | EDANS-DABCYL int 42
COc1cccc(CC(NC(C)=O)C(=O)NC2CCN(S(=O)(=O)c3ccc(F)cc3)CC2)c1OC (stereo not drawn)	none
COc1ccc(NC(=O)Nc2ccc3c(c2)C(=O)N([C@H](C)CO)C[C@H](C)[C@@H](CN(C)S(=O)(=O)c2ccc(OC)cc2)O3)cc1	none
CC(NCc1cccc(OCc2ccccc2)c1)C(O)c1ccccc1 (stereo not drawn)	none
CCOc1ccc(Nc2cc(C)nc(N3CCOCC3)n2)cc1	none
Cc1noc(C)c1S(=O)(=O)N(C)C[C@H]1Oc2ccc(NS(=O)(=O)c3ccccc3)cc2C(=O)N([C@H](C)CO)C[C@@H]1C	none
Cc1cccc(C)c1NC(=O)CNc1ncnc2sc(C)c(C)c12	none
Cc1nc2nc(-c3cccs3)cn2nc1C	proKLK7 act 68 | proKLK7 act conf 68 | EDANS-DABCYL int 66
COc1ccc(CNC(=O)[C@@H](Cc2ccccc2)NC(=O)[C@H]2O[C@@H](n3ccc(=O)[nH]c3=O)[C@H](O)[C@@H]2O)cc1	none
NS(=O)(=O)c1cccc(NC(=O)COC(=O)C2CCCCC2)c1	none
O=C(Oc1ccc2ccc(=O)oc2c1)c1cccs1	proKLK7 act 581 | proKLK7 act conf 789 | EDANS-DABCYL int 771
CCOC(=O)CCCNC(=O)CN1CCC(c2nc3ccccc3s2)CC1	none
CCC(=O)Oc1ccc2c(C)c(Cl)c(=O)oc2c1	proKLK7 act 40 | proKLK7 act conf 672 | EDANS-DABCYL int 655
Cc1ccc(S(=O)(=O)N2CCN(C(=O)C3CCN(C(=O)c4ccccc4C)CC3)CC2)cc1C	none
CN(CCC#N)C(=O)COC(=O)c1cc(Cl)cc(Cl)c1N	proKLK7 act 16 | proKLK7 act conf inactive | EDANS-DABCYL int 11
O=C(NCc1ccco1)Nc1ccc2nsnc2c1	proKLK7 act 27 | proKLK7 act conf 26 | EDANS-DABCYL int 29
Cc1nc(NC(=O)c2cnccn2)ccc1Br	none
O=C(O)c1cc2ccc(O)cc2oc1=O	proKLK7 act 104 | proKLK7 act conf 65 | EDANS-DABCYL int 73
CCCCN(C(=S)SC)C1CCS(=O)(=O)C1 (stereo not drawn)	none
CNC(=O)C(C)N1c2cccc3cccc(c23)S1(=O)=O (stereo not drawn)	proKLK7 act 15 | proKLK7 act conf inactive | EDANS-DABCYL int 13
Cc1ccccc1Cn1c(C)c(C(=O)NCC(C)C)sc1=O	none

Screening results (PubChem BioAssay)
